# According to publication PMC5540273 (PLoS ONE, 2017):
# “And” between values parts separate entries of the source, which are not always exact repeats. Identical values can stand only once. Like-named read-outs stand apart in the source and are kept apart here.
# Assays:
# [1] = tested on: PIKFYVE; conditions: concentration: 1 μM, replicates: in singlicate, n = 1
# [2] = tested on: PIM1; conditions: concentration: 1 μM, replicates: in singlicate, n = 1
# [3] = tested on: PIM2; conditions: concentration: 1 μM, replicates: in singlicate; n = 1
# [4] = tested on: PIM3; conditions: concentration: 1 μM, replicates: in singlicate, n = 1
# [5] = tested on: PIP5K1A; conditions: concentration: 1 μM, replicates: in singlicate, n = 1
# [6] = tested on: PIP5K1C; conditions: concentration: 1 μM, replicates: in singlicate, n = 1
# [7] = tested on: PIP5K2B; conditions: concentration: 1 μM, replicates: in singlicate, n = 1
# [8] = tested on: T1, PIP5K2C; conditions: concentration: 1 μM, replicates: in singlicate, n = 1
# T1 construct: gene PIP4K2C
# [9] = tested on: T2, PKAC-alpha; conditions: concentration: 1 μM, replicates: in singlicate, n = 1
# T2 construct: gene PRKACA
# [10] = tested on: T3, PKAC-beta; conditions: concentration: 1 μM, replicates: in singlicate, n = 1
# T3 construct: gene PRKACB
# [11] = tested on: PKMYT1; conditions: concentration: 1 μM, replicates: in singlicate, n = 1
# [12] = tested on: PKN1; conditions: concentration: 1 μM, replicates: in singlicate, n = 1
# [13] = tested on: PKN2; conditions: concentration: 1 μM, replicates: in singlicate, n = 1
# [14] = tested on: PLK1; conditions: n = 1
# [15] = tested on: PLK2; conditions: concentration: 1 μM, replicates: in singlicate, n = 1
# [16] = tested on: PLK3; conditions: concentration: 1 μM, replicates: in singlicate; n = 1
# [17] = tested on: PLK4; conditions: concentration: 1 μM, replicates: in singlicate, n = 1
# [18] = tested on: PRKCD; conditions: concentration: 1 μM, replicates: in singlicate, n = 1
# [19] = tested on: PRKCE; conditions: concentration: 1 μM, replicates: in singlicate, n = 1
# [20] = tested on: PRKCH; conditions: concentration: 1 μM, replicates: in singlicate, n = 1
# [21] = concentration: 1 μM, replicates: in singlicate
# [22] = concentration: 1 μM, replicates: in singlicate, 1 µM
# 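Note: KINOMEscan kinase panel screen.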
structure (smiles),measurement,setting,value
O=c1cc(N2CCOCC2)nc2n(Cc3cccc(C(F)(F)F)c3)ccn12 [GSK2297543],%Inh,[1],0%
same,%Inh,[2],11%
same,%Inh,[3],0%
same,%Inh,[4],0%
same,%Inh,[5],0%
same,%Inh,[6],28%
same,%Inh,[7],9%
same,%Inh,[8],1%
same,%Inh,[9],0%
same,%Inh,[10],8%
same,%Inh,[11],0%
same,%Inh,[12],29%
same,%Inh,[13],5%
same,%Inh,[14]; [21],3%
same,%Inh,[15],0%
same,%Inh,[16],0%
same,%Inh,[17],0%
same,%Inh,[18],8%
same,%Inh,[19],0%
same,%Inh,[20],9%
CCc1ccnc(/C=C/c2n[nH]c3cc(Sc4ccccc4C(=O)NC)ccc23)c1,%Inh,[1],0%
same,%Inh,[2],0%
same,%Inh,[3],0%
same,%Inh,[4],0%
same,%Inh,[5],5%
same,%Inh,[6],0%
same,%Inh,[7],27%
same,%Inh,[8],0%
same,%Inh,[9],0%
same,%Inh,[10],0%
same,%Inh,[11],0%
same,%Inh,[12],9%
same,%Inh,[13],0%
same,%Inh,[14]; [21],0%
same,%Inh,[15],0%
same,%Inh,[16],0%
same,%Inh,[17],83%
same,%Inh,[18],9%
same,%Inh,[19],12%
same,%Inh,[20],0%
O=C(NOCC1CC1)c1ccc(F)c(F)c1Nc1ccc(I)cc1Cl,%Inh,[1],40%
same,%Inh,[2],0%
same,%Inh,[3],0%
same,%Inh,[4],0%
same,%Inh,[5],0%
same,%Inh,[6],3%
same,%Inh,[7],0%
same,%Inh,[8],0%
same,%Inh,[9],0%
same,%Inh,[10],0%
same,%Inh,[11],0%
same,%Inh,[12],0%
same,%Inh,[13],0%
same,%Inh,[14]; [21],0%
same,%Inh,[15],8%
same,%Inh,[16],0%
same,%Inh,[17],0%
same,%Inh,[18],3%
same,%Inh,[19],28%
same,%Inh,[20],0%
Fc1ccc(-c2nn3c(OCC(F)(F)F)cccc3c2-c2ccncc2)cc1 [GW514784],%Inh,[1],51%
same,%Inh,[2],0%
same,%Inh,[3],0%
same,%Inh,[4],0%
same,%Inh,[5],50%
same,%Inh,[6],69%
same,%Inh,[7],18%
same,%Inh,[8],32%
same,%Inh,[9],6%
same,%Inh,[10],32%
same,%Inh,[11],0%
same,%Inh,[12],0%
same,%Inh,[13],0%
same,%Inh,[14]; [21],0%
same,%Inh,[15],0%
same,%Inh,[16],0%
same,%Inh,[17],0%
same,%Inh,[18],0%
same,%Inh,[19],14%
same,%Inh,[20],13%
Cl.Nc1ncnc2occ(-c3ccc(NC(=O)Nc4cc(C(F)(F)F)ccc4F)cc3)c12 [SB-707548],%Inh,[1],25%
same,%Inh,[2],23%
same,%Inh,[3],0%
same,%Inh,[4],0%
same,%Inh,[5],28%
same,%Inh,[6],57%
same,%Inh,[7],36%
same,%Inh,[8],45%
same,%Inh,[9],9%
same,%Inh,[10],0%
same,%Inh,[11],0%
same,%Inh,[12],0%
same,%Inh,[13],0%
same,%Inh,[14]; [21],5%
same,%Inh,[15],98.8%
same,%Inh,[16],98%
same,%Inh,[17],35%
same,%Inh,[18],27%
same,%Inh,[19],10%
same,%Inh,[20],1%
CNc1ncnc2[nH]ncc12 [SKF-18355],%Inh,[1],11%
same,%Inh,[2],0%
same,%Inh,[3],8%
same,%Inh,[4],0%
same,%Inh,[5],22%
same,%Inh,[6],0%
same,%Inh,[7],0%
same,%Inh,[8],0%
same,%Inh,[9],31%
same,%Inh,[10],16%
same,%Inh,[11],1%
same,%Inh,[12],0%
same,%Inh,[13],2%
same,%Inh,[14]; [21],31%
same,%Inh,[15],12%
same,%Inh,[16],23%
same,%Inh,[17],6%
same,%Inh,[18],0%
same,%Inh,[19],12%
same,%Inh,[20],0%
Cn1cc(-c2ccc3c(c2)CCN3C(=O)Cc2ccccc2Cl)c2c(N)ncnc21 [GSK2608885],%Inh,[1],0%
same,%Inh,[2],10%
same,%Inh,[3],0%
same,%Inh,[4],0%
same,%Inh,[5],0%
same,%Inh,[6],7%
same,%Inh,[7],0%
same,%Inh,[8],90.5%
same,%Inh,[9],45%
same,%Inh,[10],34%
same,%Inh,[11],18%
same,%Inh,[12],42%
same,%Inh,[13],31%
same,%Inh,[14]; [21],15%
same,%Inh,[15],51%
same,%Inh,[16],86%
same,%Inh,[17],55%
same,%Inh,[18],51%
same,%Inh,[19],7%
same,%Inh,[20],54%
COCCNC(=O)c1ccc(-c2cc(C(=O)NC3CC3)cc(F)c2C)cc1 [GW868318],%Inh,[1],43%
same,%Inh,[2],15%
same,%Inh,[3],3%
same,%Inh,[4],29%
same,%Inh,[5],1%
same,%Inh,[6],0%
same,%Inh,[7],0%
same,%Inh,[8],0%
same,%Inh,[9],9%
same,%Inh,[10],37%
same,%Inh,[11],10%
same,%Inh,[12],0%
same,%Inh,[13],20%
same,%Inh,[14]; [21],66%
same,%Inh,[15],46%
same,%Inh,[16],33%
same,%Inh,[17],34%
same,%Inh,[18],15%
same,%Inh,[19],36%
same,%Inh,[20],0%
CC(C)(CN)c1nc(-c2ccc(Cl)c(O)c2)c(-c2ccncc2)[nH]1.O=C(O)C(F)(F)F [SB-477794],%Inh,[1]; 1 µM,31% and 49%
same,%Inh,[5]; 1 µM,40% and 61%
same,%Inh,[6]; 1 µM,3% and 61%
same,%Inh,[7]; 1 µM,0% and 19%
same,%Inh,[8]; 1 µM,64% and 49%
same,%Inh,[9]; 1 µM,86% and 87%
same,%Inh,[10]; 1 µM,56% and 89%
same,%Inh,[11]; 1 µM,28% and 26%
same,%Inh,[12]; 1 µM,23% and 0%
same,%Inh,[13]; 1 µM,0% and 21%
same,%Inh,[14]; [22],4% and 1%
same,%Inh,[15]; 1 µM,0% and 15%
same,%Inh,[17]; 1 µM,5% and 0%
same,%Inh,[18]; 1 µM,78% and 87%
same,%Inh,[19]; 1 µM,96% and 96.3%
same,%Inh,[20]; 1 µM,92.9% and 94.1%
NCCNS(=O)(=O)c1ccc(-c2ccnc3[nH]ccc23)cc1 [GSK977617],%Inh,[2]; 1 µM,56% and 35%
same,%Inh,[4]; 1 µM,40% and 0%
same,%Inh,[5]; 1 µM,61% and 30%
same,%Inh,[6]; 1 µM,83% and 62%
same,%Inh,[7]; 1 µM,76% and 35%
same,%Inh,[8]; 1 µM,17% and 13%
same,%Inh,[9]; 1 µM,99.3% and 98.8%
same,%Inh,[10]; 1 µM,99.2% and 98.3%
same,%Inh,[11]; 1 µM,5% and 0%
same,%Inh,[12]; 1 µM,44% and 19%
same,%Inh,[13]; 1 µM,66% and 50%
same,%Inh,[14]; [22],6% and 2%
same,%Inh,[15]; 1 µM,10% and 0%
same,%Inh,[17]; 1 µM,26% and 24%
same,%Inh,[18]; 1 µM,97.7% and 95.2%
same,%Inh,[19]; 1 µM,96.8% and 68%
same,%Inh,[20]; 1 µM,95% and 91%
COc1cc2ncn(-c3cc(OCc4sccc4Cl)c(C(N)=O)s3)c2cc1OC [GSK448459],%Inh,[14]; 1 µM,100%
